Screen size: about 65,000 compounds; about 2,100 (3.2%) showed an effect of 50% or more. The median lay at about -52%. This excerpt belongs to a sample that is enriched for strong results.
tested on: Plasmodium falciparum; test: Screen against P. falciparum Asexual Blood Stage (ABS), at 5uM; format: functional, Dd2; details: tested at 5 uM

Row | Compound | INHIBITION
1 | N#Cc1cccc(OCCN2CCCC2C(=O)NC2CC2)c1 (configuration not stated) | -14.2%
2 | CN1CCN(C[C@@H]2OC[C@H]3CN(CCc4ccccc4)CC[C@H]32)CC1 | 66.1%
3 | CN1CCc2nc(C3CCCCN3Cc3ccccc3Cl)ncc2C1 (configuration not stated) | -32.4%
4 | Cc1cc(C)c(CNC(=O)N2CCCC2c2cc(C)on2)c(=O)[nH]1 (configuration not stated) | -65.3%
5 | Cc1noc(CN2C[C@@H]3CC[C@H]2CN(C2Cc4ccccc4C2)C3)n1 | 3.93%
6 | Fc1ccc(CN2CCOCC3(CCN(Cc4nccs4)C3)C2)cc1 (configuration not stated) | 0.38%
7 | Cc1nc2ccccc2nc1CN1CCCC1c1c(C)nn(C)c1C (configuration not stated) | 58.1%
8 | COCCn1cc2c(n1)C(CNCc1ccc(F)cc1)OCC2 (configuration not stated) | -11.4%
9 | CN1CCC(Cc2cncc(-c3ccccc3C(=O)O)n2)C1 (configuration not stated) | -92%
10 | O=C(CCc1ccc(-n2cnnn2)cc1)Nc1ccncc1 | -12.1%
11 | COCCN1CCC(CNCc2c[nH]nc2C(C)(C)C)CC1 | -130%
12 | Cc1ncc(-c2ccnc(N3CCC[C@@H]3CO)n2)c(-c2cccnc2)n1 | -23.8%
13 | CC(C)n1nc2c(cc1=O)CN(c1ncnc3ccccc13)CC2 | -52.6%
14 | CSC1=Nc2c(cnn2-c2ccccc2)C2=NCCCN12 | 9.95%
15 | CC1=N[C@@]2(CC[C@@H]3CN(C(=O)NCc4cccc(F)c4)C[C@@H]32)C(=O)N1 | -94.6%
16 | O=C(c1ccoc1)N1CC[C@@H]2O[C@@H](COCc3ccccn3)CC[C@@H]21 | -109%
17 | COc1ccc(CN2C[C@@H]3OCCN(CC4CCCO4)[C@@H]3C2)cc1 (some centres not stated) | -115%
18 | Cc1csc(CCCNC(C)CC(=O)Nc2ccc(F)cc2)n1 (configuration not stated) | 50.5%
19 | CCn1cc(CN2CCN(Cc3cc(C)cc(C)c3)C(=O)C2)cc1C#N | 68.4%

Row | Compound | INHIBITION
20 | c1cncc(-c2noc(CNc3ncnc4c3CCNCC4)n2)c1 | -88.2%
21 | Cc1nc(C)n(CC2CCCN2Cc2nnc(-c3ccco3)o2)n1 (configuration not stated) | -53.7%
22 | O=S(=O)(NCCc1ccccc1F)N1CCOCC1 | -122%
23 | CN(C)C1CCC2(CCN(Cc3cccnc3)CC2)c2ccccc21 (configuration not stated) | 31.3%
24 | CN(C)CCN1CCCC12CCN(C(=O)c1ccco1)CC2 | 33.9%
25 | Cc1cc(C)cc(CNc2ccc(C(=O)NC(C)CO)cc2)c1 (configuration not stated) | -96.7%
26 | Cc1nc(CN2CCCC(CCc3c(F)cccc3F)C2)c[nH]1 (configuration not stated) | 43.1%
27 | CSCC(C)N(C)C(=O)c1nn(-c2ccc(F)cc2C)cc1O (configuration not stated) | -118%
28 | O=C1CCCCN1Cc1cccc(OC(F)F)c1 | -103%
29 | C[C@]1(O)CN(CCO)CC[C@@H]1Oc1cccc(F)c1 | 65.2%
30 | CC(C)Cn1cc2nc(N3CCC(O)CC3)[nH]cc-2c1=O | -52.3%
31 | O=C(c1ccco1)N1CCO[C@@H]2CN(CC3CC3)CC[C@@H]2C1 | -65.2%
32 | c1ccc(N2CCOC3(CCCN(c4ncccn4)C3)C2)nc1 (configuration not stated) | -101%
33 | CC(C)(C)n1nc(C2CC2)cc1C(=O)NC1CCN(CC(N)=O)CC1 | -56.9%
34 | O=S(=O)(Cc1ccc(F)cc1)NCc1nnc2n1CCC2 | -90.9%
35 | Cc1cc(CC(C)Nc2ncc(C)c(N(C)C)n2)[nH]n1 (configuration not stated) | -13.9%
36 | COC1CCN(c2ccc(NC(=O)C3CC3)cc2C(F)(F)F)CC1 | 7.84%
37 | O=C([C@H]1C[C@H]2OCC[C@H]2N(CC2CCOCC2)C1)N1CCCCO1 | -23.2%
38 | CC(NC(=O)N1CCCN(Cc2cccs2)CC1)c1cccnc1 (configuration not stated) | -63.5%

Row | Compound | INHIBITION
39 | COCCNc1ncc(-c2cccc(OC)c2)c(-c2nccn2C)n1 | 69.3%
40 | CNC(=O)c1cn[nH]c1C1(C)CCCN(Cc2ccccn2)C1 (configuration not stated) | 61.9%
41 | Cc1cnn(CC(C)NCc2c(C)nn(Cc3ccccc3)c2C)c1 (configuration not stated) | 50.7%
42 | COC[C@]1(O)CCN(C2CCN(c3ccc(Cl)cc3)CC2)CC1(C)C | 34.4%
43 | Cc1ccccc1NC(=O)N1CCN(Cc2noc(C3CC3)n2)CC1 | -69.4%
44 | CCc1ccc(C(=O)N2CC[C@H](Oc3cccnc3C)[C@@H](O)CC2)cc1 | -41%
45 | CC(C)(C)NS(=O)(=O)c1ccccc1CNCc1cccc(O)c1 | 56.9%
46 | CC(C)(C)c1nc(CN2CCCN(Cc3cccs3)CC2)no1 | 30.6%
47 | Cc1occc1C(=O)N1CCC2(CCC2NC(=O)c2ccn(C)c2)CC1 (configuration not stated) | -23.1%
48 | NC(=O)c1cc2c(nc1Oc1cccc(CN3CCCC3)c1F)CCC2 | -10.3%
49 | C1CC(c2noc(C3CC3)n2)N(Cc2nnc(C3CC3)o2)C1 (configuration not stated) | -1.02%
50 | CCOC[C@]12COC[C@H]1CN(Cc1cccc(OC)c1)C2 | 3.19%
51 | O=C(NC1CCN(CC2CC2)C1)N1CCC(OC2CCCCC2)CC1 (configuration not stated) | 55%
52 | COCCN(C)C[C@@H]1CN(C(=O)c2ccc(=O)n(C)c2)C[C@@H]1CO | -237%
53 | Cc1ccccc1C1(CNCc2cnc(N3CCOCC3)nc2)CC1 | 50.8%
54 | CC(C)CCC(=O)NC(C)c1nnc2n1CCCCC2 (configuration not stated) | -147%
55 | COc1ccc(CN(C)C(=O)Cc2c(C)nn(C)c2C)cc1F | -154%
56 | Cc1cc(NCCN2CCNC2=O)nc2cc3c(cc12)CCC3 | -14.4%
57 | c1cc(CNCC2OCCc3cn(CC4CC4)nc32)cs1 (configuration not stated) | 47%

From ChEMBL document CHEMBL4513216, “Probing the Open Global Health Chemical Diversity Library for Multistage-Active Starting Points for Next-Generation Antimalarials” (ACS Infect Dis, 2020)
